D1 PAM – enhances dopamine response at the human D1 receptor; P21728; HEK293 TREx D1 cells, calcium flux, dopamine EC20 potentiation; 0.036% of 360,000 active; potentiation, % at 10 µM; in the data active = potentiation above about 30%; note: 0% is about no effect
D1 ag – human D1 receptor agonism. activation, % at 2 µM. AID 504660. HEK293 T-REx D1 cells, calcium flux, agonist mode. 1% of 360,000 active. P21728; note: 0% is about no effect
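Inducible HEK293 T-REx D1 cells, force-coupled to calcium signalling, were plated at 4000 cells/well with tetracycline and held overnight at 30 C. After no-wash calcium dye loading, compound-evoked calcium rise over 180 s flagged agonists.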
TRHR enhancer – allosterically enhances the human TRH receptor; TRHR cells, fluo-8 calcium fluorescence, EC20 TRH enhancement; P34981; AID 493056; 0.66% of 360,000 active; enhancement, % at 2 µM; in the data active = enhancement above about 30%; note: 0% is about no effect
Target sequence (P34981 whole entry, looked up): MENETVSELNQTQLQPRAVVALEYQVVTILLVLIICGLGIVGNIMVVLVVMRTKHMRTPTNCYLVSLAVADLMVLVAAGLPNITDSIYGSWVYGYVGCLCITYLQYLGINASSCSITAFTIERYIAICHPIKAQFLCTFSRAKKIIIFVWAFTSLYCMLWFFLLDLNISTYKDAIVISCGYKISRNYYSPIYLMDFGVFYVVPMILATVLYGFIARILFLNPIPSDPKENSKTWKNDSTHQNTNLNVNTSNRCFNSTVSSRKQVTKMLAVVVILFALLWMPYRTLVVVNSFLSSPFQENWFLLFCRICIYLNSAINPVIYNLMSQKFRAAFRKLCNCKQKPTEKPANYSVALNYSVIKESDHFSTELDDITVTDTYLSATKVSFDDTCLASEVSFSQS
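Enhancer read-out: after compound pinning and an initial kinetic agonist-mode read, an EC20 of TRH (10 nM final) was injected and fluo-8 calcium signal (Ex 480/Em 530) followed at 1 s/cycle for 100 cycles in TRHR-expressing cells.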
D1 antag – blocks dopamine activation of the human D1 receptor. P21728. HEK293 TREx D1 cells, calcium flux, dopamine EC80; hits give low values. activity change, negative = inhibition, % at 10 µM. 3.2% of 360,000 active. AID 504652; in the data active = activity change below about -30%; note: % is set by controls: 0 for no effect and ±100 for the full control effect
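Tetracycline-induced HEK293 Trex D1 cells, force-coupled to calcium, dye-loaded; compounds added and read 180 s, then EC80 dopamine added and calcium flux tracked kinetically another 180 s.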
Glioma ERSR ind – ER stress response induction in glioma; U87-MG GRP78 promoter luciferase reporter, 16 h; Potency, µM, for the others: top-dose activation, most hits filed as activators; 0.02% of 420,000 active; AID 602332; active = well fitted activation curve with a large enough effect; note: potency is the fitted concentration of half-maximal effect; series mostly up to about 76 µM; % of control where 0% means no effect; nearly all actives have a fitted effect of over 35% in size
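Stably transfected U87-MG human glioma cells carrying a GRP78-based luminescent sensor were seeded at 1000 cells/well, pin-dosed with compounds and incubated 16 h. Luciferase reagent was then added, and end-point luminescence was read after 10 min at room temperature.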
TRHR agonist – activates the human TRH receptor; P34981; TRHR cells, calcium flux fluo-8, FDSS agonist mode; activation, % at 2 µM; 0.18% of 360,000 active; note: 0% is about no effect
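TRHR-expressing cells loaded with fluo-8 calcium dye; 23 nL library compound pin-transferred, kinetic FDSS fluorescence (Ex 480/Em 530) recorded about 180 s for agonist-induced calcium release, before a 10 nM TRH EC20 addition for potentiator mode.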
An asterisk follows results filed as active; nt = not tested or not shown. Only some compounds are listed: those with a hit (about 4% of all), similar ones and a draw of the others. Cut-off read from the data, not from the text of the source, unless noted: active = activation above about 30%; inactive = the rest.

SMILES	D1 PAM	D1 ag	TRHR enhancer	D1 antag	Glioma ERSR ind	TRHR agonist
Cn1nc(C(F)(F)F)c(-c2cccc(C(F)(F)F)c2)c1NC(=O)Nc1ccc(F)cc1	-2	17	-6	-31*	-1%	1
O=[N+]([O-])c1cc(S(=O)(=O)N2CCOCC2)ccc1N1CCCC1	6	1	8	-31*	2%	-1
COc1ccc(COC(=O)N/N=C2/C[C@@H](O)[C@@H](O)[C@@H]3[C@@H]4C(=O)N(c5cccc(Oc6ccccc6)c5)C(=O)[C@H]4CC[C@@H]23)cc1	nt	nt	nt	nt	-3%	nt
Cc1cc(NC(=O)c2ccc([N+](=O)[O-])cc2Cl)ccc1NC(=O)c1ccco1	-8	2	-2	7	-3%	0
CC(C)NC(=O)NC(=O)COC(=O)/C=C/c1ccc2c(c1)OCO2	-1	1	9	-30*	-2%	0
Cn1c(=O)c2c(nc(SCC(=O)NCc3ccc4c(c3)OCO4)n2Cc2ccc(F)cc2)n(C)c1=O	-22	0	-7	-37*	-6%	0
O=C(NCC1COc2ccccc2O1)C1CCN(S(=O)(=O)c2ccccc2)CC1 (stereo not given)	nt	nt	nt	nt	-1%	nt
Cc1nn(Cc2ccc(Br)cc2)c(C)c1NC(=O)c1nn(C)cc1Cl	9	7	31*	-39*	-3%	-1
Cc1csc(SC(C)C(=O)Nc2ccc(S(=O)(=O)N3CCCC3)cc2)n1 (stereo not given)	-8	5	4	-40*	-2%	-1
COc1ccc(C(CCN2CCCC2)c2c(O)cc(OC)cc2OC)cc1 (stereo not given)	-2	6	5	-11	-6%	0
O=C(CSc1ncnc2c1cnn2CCO)Nc1cccc(C(F)(F)F)c1	-6	26	31*	7	-6%	0
COc1ccc(N2CCN(c3ccc(N4C(=O)CC(C)C4=O)cc3[N+](=O)[O-])CC2)cc1 (stereo not given)	-8	24	-7	-22	-3%	1
O=C(NC(=S)NNC(=O)c1cccs1)c1ccccc1	-6	24	-4	-9	0%	6
O=C1NC2(CCCCCC2)C(=O)N1Cc1ccccc1F	2	3	2	-33*	-3%	-1
CCCn1nnnc1NC(=O)c1cc(Br)ccc1OC	-3	0	30*	3	-5%	0
Cc1sc2nc(SCC(=O)N3CCCCC3)[nH]c(=O)c2c1C	7	1	5	13	1%	0
COCc1ccc(C(=O)N2CCOc3ccc(CN4CCN(c5ccc(F)cc5)CC4)cc3C2)o1	nt	nt	nt	nt	-4%	nt
Cc1ccc2cc(NC(=O)c3ccc(C(C)(C)C)cc3)ccc2n1	1	0	3	-15	1%	-1
CCOC(=O)C1=C(O)/C(=C\c2cc(C)n(-c3ccc(F)cc3)c2C)N=C1C	-2	6	1	-32*	-2%	4
O=C(c1ccccc1)N1CCN(c2ncccn2)CC1	-2	3	2	-2	-4%	0
CC(C)(C)n1ncc2c(=O)n(Cc3cccc(C(F)(F)F)c3)cnc21	nt	nt	nt	nt	-2%	nt
CCC(=O)Nc1c2c(nn1-c1ccc(F)cc1)CS(=O)(=O)C2	-1	0	4	-20	-1%	0
CC1CCN(S(=O)(=O)c2cn(C)c(=O)n(C)c2=O)CC1	-10	-2	1	-61*	-5%	1
CC1=[N+](C)c2ccc3ccccc3c2C1(C)C	5	-1	35*	9	-5%	-1
COc1ccc(-c2cc(C(=O)OCC(=O)Nc3ccc4c(c3)OCO4)c3ccccc3n2)cc1	-8	2	-5	-14	0%	1
SMILES	D1 PAM	D1 ag	TRHR enhancer	D1 antag	Glioma ERSR ind	TRHR agonist
Cc1cc(C)cc(C(=O)NCCn2cc(C(=O)N3CCSCC3)nn2)c1	nt	nt	nt	nt	0%	nt
CSC1=NSC2=NC(=O)/C(=C\c3cccs3)C(=N)N12	-22	5	-4	-3	-3%	1
Cc1cccc2c3c(ccc12)C1=C(C(=O)C3=O)[C@@H](C)CO1	nt	nt	nt	nt	-4%	nt
Cc1nn(-c2ccccc2)c2c1N(CCCC(=O)NCc1ccccc1)C(=O)CS2	1	0	-3	-9	-3%	0
Cc1cccc(NC(=O)c2c(NC(=O)C(F)(F)F)sc3c2CCCCC3)c1	-2	34*	10	-37*	11%	1
Cn1cc(/C=C/c2ccc3ccccc3n2)c2ccccc21	nt	nt	nt	nt	4%	nt
CCc1cc2c(nc1CC)CCN(CC/C(C)=N/O[C@@H]1O[C@H](COC(C)=O)[C@H](OC(C)=O)[C@H](OC(C)=O)[C@H]1OC(C)=O)C2	nt	nt	nt	nt	-4%	nt
CCCNC(=O)CSc1nccn1Cc1ccc(OC)cc1	-2	4	1	-13	-3%	1
O=S(=O)(c1ccc(Cl)cc1)n1ccc2cccnc21	-4	-2	1	-36*	-3%	-1
Cc1ccc(C(=O)NC(=S)Nc2ccc(S(=O)(=O)N3CCN(C)CC3)cc2)cc1	-17	7	-3	-56*	4%	0
Cc1ccc(NC(=O)c2nc(S(=O)(=O)Cc3ccc(F)cc3)ncc2Cl)cc1C	-3	4	-15	-37*	-10%	2
CCOC(=O)c1c(S(=O)(=O)N2CCCC(C(=O)N3CCN(c4cc(C)ccc4C)CC3)C2)c(C)n(C)c1C (stereo not given)	0	2	6	10	2%	-1
COc1cccc(C(=O)NCCSc2c(C)[nH]c3ccccc23)c1OC	-13	16	-11	-38*	-6%	1
Oc1ccccc1Nc1nc(NCc2ccccc2)c2ccccc2n1	4	1	1	4	-12%	0
COc1ccc(-n2ccnc2SCC(=O)Nc2ccccc2)cc1	-3	3	5	-4	-8%	0
Cc1noc(C)c1-c1nc(N(C)Cc2ccco2)c2ccccc2n1	nt	nt	nt	nt	-5%	nt
O=C(NCCCn1ccnc1)/C(=C/c1ccc(Cl)cc1)NC(=O)c1ccccc1	nt	2	-2	6	1%	-1
Cc1ccc(CNC(=O)C2CCN(C(=O)c3cccc(Cl)c3)CC2)cc1	16	7	-2	-57*	1%	-1
O=C(Nc1ccc(Oc2cccnc2)cc1)C1CCN(Cc2ccc(F)cc2)CC1	-3	36*	5	-25	0%	3
CC(OC(=O)CSc1ccc([N+](=O)[O-])cc1)C(=O)NCc1ccccc1 (stereo not given)	-15	19	12	-55*	-4%	0
COc1cc(Nc2ccc(S(=O)(=O)N3CCN(C)CC3)cc2[N+](=O)[O-])cc(OC)c1	3	2	-4	3	-2%	0
NC(=O)c1ccsc1NC(=O)COC(=O)Cc1cccc2ccccc12	6	12	9	-30	-10%	0

Source: PubChem
